# Assay outcomes deposited in PubChem BioAssay by several laboratories.
# BoNT-A LC inh2: BoNT A light chain protease inhibition; multiplex microsphere protease substrate cleavage, flow cytometry; inhibition, % at 10 µM; hit rate 0.17% among 360,000; further: plate controls were buffer without enzyme for full effect and enzyme alone for no effect
# Anthrax LF inh2: blocks Bacillus anthracis lethal factor protease | hit rate 0.12% among 360,000 | inhibition, % at 10 µM | multiplex microsphere protease cleavage assay, LF; further: plate controls were buffer without enzyme for full effect and enzyme alone for no effect
# GDH-TPI counter: counter-screen for M. tuberculosis FBA inhibitors: GDH-TPI coupled enzymes; hit rate 1.2% among 360,000; GDH-TPI coupled enzyme counterscreen, NADH absorbance; inhibition, % at 4.8 µM; in the data active means inhibition above about 30%;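 further: 0% = DMSO wells and 100% = wells lacking the enzyme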
# Bead autofluor: flagged as autofluorescent in microsphere protease counterscreen; compound autofluorescence counterscreen, microsphere flow cytometry; active compounds read high; hit rate 3.1% among 360,000; fluorescence intensity (no concentration beside the values); in the data active means fluorescence intensity above about 16000; inconclusive means no clear call, values can overlap the other calls
# BoNT-F LC inh: blocks Botulinum neurotoxin F light chain protease | inhibition, % at 10 µM | hit rate 0.22% among 360,000 | Multiplex microsphere protease cleavage assay, flow cytometry; in the data active means inhibition above about 35%, passing the limit was not always enough; inconclusive means no clear call, values can overlap the other calls; further: plate controls were buffer without enzyme for full effect and enzyme alone for no effect
# Mtb FBA inh: inhibitors of M. tuberculosis fructose-bisphosphate aldolase; purified M. tuberculosis FBA, fluorescence read-out; inhibition, % at 1 µM; hit rate 2.3% among 360,000; in the data active means inhibition above about 27%;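 further: 0% = vehicle and 100% = reference inhibitor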
# Target sequence (P9WQA3 whole entry, looked up): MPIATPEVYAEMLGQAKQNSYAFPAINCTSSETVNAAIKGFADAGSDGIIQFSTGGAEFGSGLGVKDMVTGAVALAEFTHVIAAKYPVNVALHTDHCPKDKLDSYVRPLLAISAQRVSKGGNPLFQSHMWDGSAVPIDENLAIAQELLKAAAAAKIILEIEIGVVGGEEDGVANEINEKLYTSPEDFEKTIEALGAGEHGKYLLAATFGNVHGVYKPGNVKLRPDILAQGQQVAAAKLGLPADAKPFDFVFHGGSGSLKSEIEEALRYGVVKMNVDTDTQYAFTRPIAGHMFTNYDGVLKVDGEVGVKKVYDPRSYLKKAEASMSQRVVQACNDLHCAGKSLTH
# * marks the source's active call; other numbers are inactive results; ? = inconclusive; . = no result shown; + = active, no number. The list is not random: actives were taken first. Their share in the collection is about 6.7%. Unless noted, no stated cut-off is given here; in the data, active means inhibition above about 30%; inconclusive means no clear call, values can overlap the other calls; inactive means below that.
SMILES,BoNT-A LC inh2,Anthrax LF inh2,GDH-TPI counter,Bead autofluor,BoNT-F LC inh,Mtb FBA inh
O=C(CN1C(=O)CCOc2ccccc21)Nc1cccc(S(=O)(=O)N2CCOCC2)c1,0.0,-3.5,-10.8,3543,-2.8,-0.7
COc1ccc(C(=O)Nc2cnc3ccccn3c2=O)cc1,1.0,-2.9,49.3*,3404,2.0,-1.4
O=C(c1cccs1)c1coc2ccc(O)c(CN(CCO)CCO)c12,2.3,-0.5,17.3,21865*,10.0,1.6
O=C(NCCN1CCOCC1)c1cc2sccc2n1Cc1ccc(Cl)cc1,0.3,-3.4,0.5,16131*,-0.9,5.5
N#Cc1c(-c2cccc(Br)c2)cc(-c2cccnc2)nc1N,0.6,-0.6,15.9,10928,-12.7,131.2*
Nc1nncn1C(=O)c1c(Cl)cccc1Cl,4.8,0.7,-5.6,17890*,3.1,-1.0
Nc1ccc2nc(-c3ccc(N)c(Cl)c3)[nH]c2c1,-0.1,-9.9,32.4*,2617,-26.8,119.2*
CN(CC(=O)O)S(=O)(=O)c1cc(Cl)ccc1Cl,-1.3,0.8,12.5,7073,-11.8,6.4
Nc1ncnc(Nc2ccc(F)cc2)n1,0.3,-0.8,-5.6,8652,-0.1,1.1
Cc1cc(=O)oc2c3c(cc(OCC(=O)NCC(=O)O)c12)OC(C)(C)CC3,1.4,-0.4,9.9,3147,-4.1,+
N#Cc1cc(Oc2ccc3ccccc3c2)c(-n2nnc3ccccc32)cc1C#N,-0.4,-1.4,4.2,20725*,-3.0,0.9
COc1ccc(N2CCN(C(=O)c3cc4c(s3)-c3ccccc3OC4)CC2)cc1,-0.5,-2.7,12.5,4604,4.2,4.5
CCn1c(O)c(N=NC(=O)CNC(=O)c2cccnc2)c2ccccc21,-0.4,5.5,37.2*,3628,2.1,4.2
COC(=O)[C@H](CCSC)NC(=O)[C@@H](Cc1cnc[nH]1)NC(=O)OCc1ccccc1,-0.3,4.9,-5.0,3857,-13.3,0.3
COc1ccc(CN2C(=O)c3cccnc3C2Nc2ccc(OC)c(Cl)c2)cc1 (stereo not drawn),?,-0.5,2.5,22056*,2.4,-1.3
Cc1cc(-n2nnc3ccccc32)nc2ccccc12,-2.6,0.2,18.4,17243*,-6.4,-0.2
Cc1ccc(C(=O)n2cnnc2N)cc1C,-0.7,-5.7,3.5,9712,-3.4,0.2
Cc1ccccc1N1CCN(Cc2c(C#N)c3ccccc3n2C)CC1,-3.9,-1.3,-4.3,23866*,-6.1,1.8
CCn1c(C)nc2cc(C(=O)NNC(=O)c3ccc(C)cc3)ccc21,-0.7,-1.8,7.6,3950,-10.4,-0.5
COc1cccc(C(=O)Nc2nnc(S(=O)(=O)N(C)Cc3ccccc3)s2)c1,-1.0,6.4,21.7,?,5.2,2.9
CC(=O)Nc1ccc2ccc3cccc4ccc1c2c34,0.5,-0.1,33.6*,2789,-6.5,17.9
Cc1nn(CC(C)C)c(=S)[nH]c1=O,?,-1.1,1.8,23998*,-6.3,-3.2
COc1ccc(C)cc1NC(=O)c1ccc(N(C)S(C)(=O)=O)cc1,-0.1,-3.3,15.7,3139,-10.1,6.6
Cc1ccc(-c2nnn(CC(=O)N(Cc3ccco3)C(C(=O)NC(C)(C)C)c3cccs3)n2)o1 (stereo not drawn),1.0,1.4,-7.6,22756*,4.3,-3.6
CCc1cc(=O)oc2cc(C)cc(OCC(=O)NCCCN3CCOCC3)c12,5.5,3.5,20.7,4410,-0.6,115.7*
SMILES,BoNT-A LC inh2,Anthrax LF inh2,GDH-TPI counter,Bead autofluor,BoNT-F LC inh,Mtb FBA inh
Cc1cc(OCc2cc(C(=O)NCC3(C)COC3)no2)cc(C)c1Cl,-0.6,-2.5,-6.1,6430,4.8,3.1
O=[N+]([O-])c1ccc(-c2cn3nc(-c4ccccc4)c(-c4ccccc4)nc3n2)cc1,.,.,3.1,.,.,1.9
COc1ccc(-c2cc3nc(C)cc(N4CCN(C(=O)c5ccco5)CC4)n3n2)cc1,-0.2,-5.9,10.9,3760,0.8,4.5
O=C(CNCc1ccncc1)Nc1cc(S(=O)(=O)N2CCCCC2)ccc1Cl,10.0,1.1,-4.5,20589*,5.1,1.0
Cc1ccccc1CN1C(=O)C(C)Sc2ccc(-c3ccco3)cc21 (stereo not drawn),0.0,-6.2,-10.7,3861,-2.3,-1.4
CCCN(C(=O)c1ccc2c(SCC(=O)O)c3c(nc2c1)CCC3)c1cccc(C)c1,1.6,-0.4,11.6,4165,-2.1,2.6
CCOC(=O)/C(=N\Nc1cccc(C(F)(F)F)c1)N(CCOC)CCOC,?,-0.5,6.5,22213*,-7.8,-2.5
COc1ccc(C2=NOC(C(=O)NCc3ccc(F)cc3)C2)cc1OC (stereo not drawn),3.2,3.5,9.0,11257,4.7,1.5
O=S(=O)(Nc1nc2ccccc2nc1NCc1ccco1)c1ccc(F)cc1,-1.0,-3.6,34.5*,4503,-3.5,12.0
C=CCn1cc(C(=O)NCc2ccco2)c(=O)c2cc(S(=O)(=O)N3CCCCCC3)ccc21,-2.4,-7.6,16.0,16902*,-3.2,0.4
CCOCCNC(=O)c1ccccc1C(=O)NCCOCC,-3.8,-1.1,-2.5,17947*,-5.2,-3.0
Cc1c(NC(=S)NC(=O)CSc2ccc(Cl)cc2)cccc1C(=O)O,-0.5,-0.4,-0.7,5108,0.6,-2.5
Cc1ccccc1C(=O)Nc1ccc(S(=O)(=O)Nc2onc(C)c2C)cc1,-0.7,-5.5,2.4,3722,-3.4,5.0
O=C(NCCN1CCOCC1)c1cccs1,-0.3,-0.6,-8.2,2901,-0.1,-2.3
COc1cc(C2C(C#N)=C(N)N(Nc3ccccc3)C3=C2C(=O)CC(C)(C)C3)ccc1OCc1ccccc1 (stereo not drawn),-0.5,-3.3,6.9,2861,-2.3,6.0
CC(OC(=O)C1CC=CCC1C(N)=O)C(Cl)=C(Cl)Cl (stereo not drawn),2.1,0.0,-0.6,22015*,2.5,1.3
CCOC(=O)C1=CCN(S(=O)(=O)c2cccc(Cl)c2)C1c1ccc(Br)cc1 (stereo not drawn),0.3,6.4,.,6085,1.6,-1.6
CCOc1ccc(N2CC(C(=O)NNC(=O)c3ccc(F)cc3)CC2=O)cc1 (stereo not drawn),-0.9,0.2,4.8,3332,-6.9,0.6
OC(CN1CCN(Cc2ccccc2)CC1)c1ccccc1 (stereo not drawn),-0.4,5.8,2.1,4837,-0.8,2.9
CC(C)C[C@H]1CN([C@@H](Cc2ccc(O)cc2)CN2CCC[C@@H]2CN2C(=S)NC[C@@H]2Cc2ccccc2)C(=S)N1CC1CCCCCC1,0.4,-2.9,.,5929,-1.4,-3.7
Cc1ccc(Oc2cnc3ccccc3n2)cc1,?,-4.2,10.1,20600*,-2.1,-0.7
